# Only some compounds are listed: those with a hit (about 6.7% of all), similar ones and a draw of the others.
# Autofluor counter: flagged as autofluorescent in microsphere protease counterscreen | compound autofluorescence counterscreen, microsphere flow cytometry; active compounds read high | fluorescence intensity (test concentration not listed) | 360,000 compounds, 3.1% hits | AID 624483; in the data active means fluorescence intensity above about 16000; inconclusive means no clear call, values can overlap the other calls
# Anthrax LF prot: anthrax lethal factor protease inhibition; multiplex microsphere protease cleavage assay, LF; AID 588501; inhibition, % at 10 µM; P15917; 360,000 compounds, 0.12% hits; further: plate controls were buffer without enzyme for full effect and enzyme alone for no effect
# BoNT-A LC inh2: inhibitors of Botulinum neurotoxin A light chain protease | 360,000 compounds, 0.17% hits | inhibition, % at 10 µM | multiplex microsphere protease substrate cleavage, flow cytometry; further: plate controls were buffer without enzyme for full effect and enzyme alone for no effect
# FBA Mtb inh: inhibitors of M. tuberculosis fructose-bisphosphate aldolase; purified M. tuberculosis FBA, fluorescence read-out; inhibition, % at 1 µM; 360,000 compounds, 2.3% hits; AID 588726; in the data active means inhibition above about 27%;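 further: 0% = vehicle and 100% = reference inhibitor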
# GDH-TPI counter: counter-screen for M. tuberculosis FBA inhibitors: GDH-TPI coupled enzymes; GDH-TPI coupled enzyme counterscreen, NADH absorbance; inhibition, % at 4.8 µM; 360,000 compounds, 1.2% hits; in the data active means inhibition above about 30%;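 further: 0% = DMSO wells and 100% = wells lacking the enzyme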
# BoNT-F LC inh: BoNT F light chain protease inhibition; 360,000 compounds, 0.22% hits; Multiplex microsphere protease cleavage assay, flow cytometry; inhibition, % at 10 µM; in the data active means inhibition above about 35%, passing the limit was not always enough; inconclusive means no clear call, values can overlap the other calls; further: plate controls were buffer without enzyme for full effect and enzyme alone for no effect
# BoNT-A LC CP1: blocks botulinum neurotoxin A light chain protease; AID 602139; multiplex microsphere protease assay, flow cytometry; inhibition, % at 10 µM; 720 compounds, 3% hits; shares compounds with BoNT-F LC inh; in the data active means inhibition above about 32%
# BoNTF LC inh 1: BoNT/F light chain protease inhibition. shares compounds with BoNT-F LC inh. multiplex microsphere protease cleavage assay, flow cytometry. inhibition, % at 10 µM. 720 tested, under 10 active. AID 602140; call rule not given here
# LF protease CP1: inhibitors of Bacillus anthracis lethal factor protease; shares compounds with BoNT-F LC inh; multiplex microsphere protease cleavage assay, LF; inhibition, % at 10 µM; 720 tested, under 10 active; AID 602142; call rule not given here
# * hit, by the source's call; u = inconclusive; x = not tested or not shown. Unless noted, no stated cut-off is given here; in the data, active means inhibition above about 30%; inconclusive means no clear call, values can overlap the other calls; inactive means below that.
SMILES,Autofluor counter,Anthrax LF prot,BoNT-A LC inh2,FBA Mtb inh,GDH-TPI counter,BoNT-F LC inh,BoNT-A LC CP1,BoNTF LC inh 1,LF protease CP1
Cc1nc2nc(CSc3ccc(Cl)cc3)cc(=O)n2[nH]1,11830,-3.5,-0.6,-2.2,-5.6,79.4*,-0.6,3.7,0.0
COc1ccc(C(CNC(=O)c2cc(C)oc2C)N2CCOCC2)cc1 (stereo unspecified),16136*,0.7,1.3,-4.1,6.1,6.2,x,x,x
NC(=O)c1cccc(Nc2nc(C(N)Cc3ccc(C(F)(F)F)cc3)cs2)n1 (stereo unspecified),3710,-3.3,-0.9,-0.1,8.0,-22.2,x,x,x
COc1ccc(CN2C(=O)CCC2(C)C(=O)NC2CCCCCC2)cc1 (stereo unspecified),23241*,-3.0,-1.9,-1.0,-4.8,0.6,x,x,x
NC1=C([N+](=O)[O-])C(c2ccc(F)cc2)C2=C(CCCC2=O)O1 (stereo unspecified),2073,0.1,0.2,-2.5,11.7,3.4,x,x,x
CCOC(=O)CCCCC(=O)c1[nH]c(=O)[nH]c1CSc1nc(C)cc(C)n1,4042,4.6,0.8,0.0,7.1,10.2,1.0,-1.6,-1.7
Cc1ccc(/C=N/NC(=O)c2cc3c(ccc4ccccc43)o2)o1,3950,-1.8,3.5,5.3,22.1,11.4,x,x,x
COc1ccc(C)cc1S(=O)(=O)N(CC(=O)N1CCOCC1)Cc1ccccc1,10848,-1.9,-0.4,3.4,-6.2,-10.6,x,x,x
OC(CNCc1ccccc1)c1ccccc1 (stereo unspecified),3511,10.8,0.4,-1.1,-6.1,u,x,x,x
Cc1nc2ccc(NC(=O)COc3cccc(F)c3)cc2s1,4736,-3.1,5.1,-0.7,-3.5,38.4*,2.1,-0.7,0.2
COc1cccc(OCCNC(=O)c2cc(OC)c(OC)c(OC)c2)c1,3054,-14.0,-0.3,0.9,11.6,40.0*,-1.1,0.3,2.0
c1ccc(CN2CCN(Cc3c[nH]c4ccccc34)CC2)cc1,3861,16.0,-1.1,2.6,1.1,u,x,x,x
O=C(Nc1ccc2c(c1)C(=O)N(c1ccccc1)C2=O)C1CCCO1 (stereo unspecified),21610*,-5.0,u,-1.4,9.7,-0.3,x,x,x
CCc1n[nH]c(=S)n1/N=C/c1ccccc1OCc1ccc(Cl)cc1,2346,1.1,-0.5,-1.4,3.9,-3.3,x,x,x
CCOc1cc2[nH]c(=S)n(C3CC3)c(=O)c2cc1OCC,3956,0.6,0.3,5.1,15.8,-1.4,x,x,x
Cn1c(=O)c(/C=C/c2ccc(F)cc2)nc2ccccc21,4159,16.3,32.6*,7.1,2.5,1.6,23.7,2.5,9.2
COc1cc(OC)cc(-c2ncc3ccccn23)c1,4252,6.2,4.5,-1.2,1.9,-6.9,1.6,-10.2,1.2
COc1cc(-c2nc(-c3cccc(C)c3)no2)cc(OC)c1OC,5619,2.6,u,7.1,2.5,43.3*,0.2,-5.2,-4.2
CCOC(=O)/C(=N\Nc1cccc(C(F)(F)F)c1)N1CCOCC1,4396,-3.3,0.0,7.6,8.1,-1.0,x,x,x
Cn1c(=O)[nH]c(=O)c2[nH]c(CO)nc21,4292,-0.1,0.1,2.1,2.3,-2.5,x,x,x
CCc1nnc(NC(=O)COc2ccccc2[N+](=O)[O-])s1,3114,30.1*,-6.5,-2.5,23.8,u,1.3,2.6,2.0
CSc1ccc(C(=O)C2CCCN(CCCn3cccn3)C2)cc1 (stereo unspecified),2175,-0.2,3.4,-4.0,8.0,37.2*,0.1,0.4,7.4
c1ccc(-c2cn3nc(-c4ccccc4)c(-c4ccccc4)nc3n2)cc1,5284,45.9*,75.8*,-0.1,15.6,23.7,61.9*,11.3,28.3
CC(=O)c1ccc(-c2ccc(C(=O)NC3CC(C)(C)NC(C)(C)C3)o2)cc1,u,-1.0,2.0,179.5*,43.9*,35.5*,0.6,-9.2,1.5
Brc1ccc(-c2ncc3ccccn23)cc1,3322,9.0,1.7,5.5,-13.0,-1.6,0.2,-3.9,-1.5
SMILES,Autofluor counter,Anthrax LF prot,BoNT-A LC inh2,FBA Mtb inh,GDH-TPI counter,BoNT-F LC inh,BoNT-A LC CP1,BoNTF LC inh 1,LF protease CP1
Nc1nc2ccccc2n1C(=O)c1ccc(F)cc1,2508,0.6,-0.3,1.9,9.7,-4.2,x,x,x
O=C(CSc1cccc[n+]1[O-])NC1CCCCC1,u,-1.4,8.7,0.0,-2.2,u,x,x,x
CCOC(=O)c1cnn(-c2cc(C)nc3c(-c4ccccc4)cnn23)c1N,3620,-3.1,-0.5,0.2,6.5,9.6,x,x,x
Cc1ccc(OCCNC(=O)c2ccccc2O)cc1,4460,12.3,-0.8,15.0,8.6,35.7*,-1.0,-10.6,-2.7
CCc1ccc(N(CC(=O)NC2CC2)S(=O)(=O)c2ccc(C)cc2)cc1,4228,3.3,-0.7,0.8,3.7,-3.5,x,x,x
O=[N+]([O-])c1cccc(-c2cn3nc(-c4ccccc4)c(-c4ccccc4)nc3n2)c1,4123,33.3*,67.4*,0.3,-7.7,47.6*,39.6*,10.5,24.4
O=C(NN1C(=O)c2ccccc2NC1c1ccco1)c1ccc(Br)cc1 (stereo unspecified),4488,-4.6,-0.1,0.3,-1.6,0.1,x,x,x
CCOc1ccc(-n2c(C)nc3cc(C(=O)NCC4CCCO4)ccc32)cc1 (stereo unspecified),4990,2.1,1.0,1.2,-3.5,2.1,x,x,x
O=C(NCCC1CCCC1)c1cccs1,3779,31.2*,u,-0.1,9.8,u,-0.1,1.0,-1.4
CCN(c1ccccc1)S(=O)(=O)c1ccc(Cl)c(NC(=O)COC(=O)c2ccc(O)cc2)c1,2652,0.4,-0.6,-2.8,6.9,-3.4,x,x,x
CCOc1cc(CNCCc2ccccc2F)ccc1OC,3522,13.1,10.2,-1.1,-7.9,83.3*,-0.4,-4.9,-3.5
CC(C)N(Cc1ccccc1)C(=O)CC(=O)N(Cc1ccccc1)C(C)C,5070,12.2,8.7,2.1,-4.6,36.2*,0.1,-3.7,-1.9
CCNC(=O)CC1C(=O)N(c2ccc(C)cc2)C(=O)N1CCOC (stereo unspecified),3534,7.9,3.9,0.1,13.0,35.5*,-1.3,-2.6,-1.9
COc1ccccc1NC(=O)CN(C)S(=O)(=O)c1cccc2cccnc12,5180,0.2,0.7,1.8,3.5,5.1,x,x,x
C/C(=N\Nc1nc(N)cc(Cl)n1)c1cccc(N)c1,2354,-1.3,0.1,5.0,16.0,3.5,x,x,x
Cc1ccc(-c2nnc(-c3cccnc3)o2)cc1,3110,6.6,5.1,9.6,3.7,55.8*,0.2,2.4,4.2
CCN1CCSc2ccc(C(=O)Nc3ccc(NC(C)=O)cc3)cc21,2121,-2.6,-0.1,6.8,14.8,-4.6,x,x,x

# Assay outcomes as filed in PubChem BioAssay.
